# Reference: PubChem BioAssay AID493169 (National Center for Advancing Translational Sciences (NCATS), 2011)
# Records with an inconclusive call do not appear. Entries that show only a call come without a potency. The source made the active and inactive calls. Calls come from the whole dose curve; as a rule, active = well fitted inhibition curve with a large enough effect; inconclusive = small, poorly fitted or top-dose-only effect; inactive = flat fitted curve, though single readings scatter.
# Assay: CHOP2 Reporter Counterscreen Assay for Inhibitors of Ubiquitin-specific Protease USP2a;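 note: activated enterokinase alone at 50 pM in a cell-free format rather than USP2a or CHOP2; nearly all actives have a fitted effect of over 55% in size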
# Settings: purified enterokinase, fluorogenic substrate, 485/531 nm; series mostly up to 38.3 µM
# Method in brief: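 Fluorescence (485/531 nm) read 10 min after adding 25nM reporter substrate to 50 pM activated EK preincubated 30 min RT with compound; Tris pH 8.0/CaCl2/CHAPS buffer. Data normalized to buffer-alone inhibition; concentration-response curves fitted.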
# Potency is the fitted concentration of half-maximal effect.
row,SMILES,Potency
1,CC(=O)Nc1ccc(NC(=O)C2CCCN(S(=O)(=O)c3ccc(Cl)cc3)C2)cc1 (stereo not given),inactive
2,CCOC(=O)c1c(NC(C)=O)sc2c1CCCNC2=O,inactive
3,Cc1ccc(N=C2NC(=O)/C(=C/C=C/c3ccco3)S2)cc1C,8.91 µM (active)
4,O=C(NCCCN1CCCC1=O)c1cccc(N2CCCC2=O)c1,inactive
5,O=C(CCCN1C(=O)c2ccccc2C1=O)NC1=NCCS1,inactive
6,CCNC1=C(Cl)C(=O)c2ccccc2C1=O,inactive
7,O=C(CNC(=O)c1ccco1)Nc1ccc(S(=O)(=O)N2CCCC2)cc1,inactive
8,Cc1cc(NS(=O)(=O)c2ccc(Nc3nc(-c4ccc(C)c(C)c4)cs3)cc2)no1,inactive
9,COC(=O)CSc1nc2c(c(-c3ccco3)c1C#N)CCCC2,inactive
10,C=CC[C@@H](CC(=O)N(CCO)Cc1ccccc1)C(=O)NCCOC(=O)[C@H](CC=C)CC(=O)OC(C)(C)C,inactive
11,C/C(Cn1nnc2ccccc21)=N\OC(=O)c1ccccc1C,inactive
12,Cc1ccc(NC(=O)c2cc3c(=O)oc4ccccc4c3s2)nc1,inactive
13,CC(C)C(=O)N=c1sc2cc(F)cc(F)c2n1C,inactive
14,CCn1c(COc2ccccc2)nnc1SCC(=O)CC(=O)Nc1ccccc1OC,inactive
15,COc1cc(/C=N/NC(=O)c2cc(-c3ccccc3)nc3ccccc23)ccc1O,inactive
16,O=C(O)c1cccc(-n2cccc2/C=C2/NC(=O)N(c3ccc(Cl)cc3)C2=O)c1,2 µM (active)
17,O=C(CN1CCOCC1)Nc1ccc(C2CCCCC2)cc1,inactive
18,CCOc1cc(N2CCOCC2)c(OCC)cc1NC(=O)Cc1cn2ccsc2n1,inactive
19,COc1cc(C2C(C#N)=C(N)Oc3c2ccc2ccccc32)ccc1OCC(=O)Nc1cccc(C)c1 (stereo not given),inactive
20,Cc1nc(N(C)C)c2sc(=S)n(C)c2n1,inactive

row,SMILES,Potency
1,CC(=O)C1=C(O)C(=O)N(c2nnn(C)n2)C1c1cccs1 (stereo not given),inactive
2,Cc1cnc(N)c2c(=O)oc3ccccc3c12,inactive
3,CC(=O)N1c2c(cc(Br)cc2S(=O)(=O)NCc2cccnc2)CC1C (stereo not given),inactive
4,CCOC(=O)c1[nH]c2ccc(OC)cc2c1NC(=O)CCN1CCCC(C)C1 (stereo not given),inactive
5,Nc1ccccc1S(=O)(=O)NC1=NCCCCC1,inactive
6,Cc1nc2n(n1)CC(O)CS2 (stereo not given),inactive
7,O=C(CSc1nc2ccccc2[nH]1)Nc1ccc2c(c1)OCCO2,inactive
8,COc1ccc(Cl)cc1S(=O)(=O)Nc1cccc(C(=O)O)c1,inactive
9,O=C1S/C(=C\C=C\c2ccco2)C(=O)N1c1ccc(O)cc1,10 µM (active)
10,COc1ccc(NC(=O)CSc2ncccc2C(=O)OC(C)C)cc1OC,inactive
11,Cc1cccc(Nc2nc(NCc3ccco3)c3ccccc3n2)c1,inactive
12,Cc1noc(/C=C/c2ccco2)c1S(=O)(=O)N1CCC(C(=O)N2CCc3ccccc3C2)CC1,inactive
13,CCC(CO)Oc1cc(NCc2cccc(C)c2)c2ncn(C(C)C)c2c1 (stereo not given),inactive
14,COC(=O)c1nnn(-c2nonc2N)c1CSc1ccccn1,inactive
15,NS(=O)(=O)c1ccc(NC(=O)/C=C/c2cn(-c3ccccc3)nc2-c2cccc(Cl)c2)cc1,inactive
16,COCc1c(C(=O)OCC(=O)c2c(N)n(CC(C)C)c(=O)n(C)c2=O)oc2ccccc12,inactive
17,COc1ccccc1N1CCN(c2cc(C)nc3nc(C)nn23)CC1,inactive
18,O=C1c2ccccc2C(=O)N1CCC1=CCCCC1,inactive
19,CN(C)c1cccc(C(=O)NNC(=O)C23CC4CC(CC(C4)C2)C3)c1,inactive
20,Cc1cc(NC(=O)COC(=O)CCCOc2ccc(Cl)cc2C)no1,inactive
